Reference: PubChem BioAssay (NCATS)
Records with an inconclusive call do not appear. Entries that show only a call come without a potency. Values without a mark were called inactive. Active and inactive are the calls of the source. The call rests on the fitted dose curve; in most records, active means well fitted curve in the direction sought with a large enough effect; inconclusive means small, poorly fitted or top-dose-only effect, or another doubt; inactive means no such curve, though single readings can be large; an effect the other way counts as inactive or inconclusive.

What was measured:
[1] = target: ATP-dependent 6-phosphofructokinase (Trypanosoma brucei brucei) (UniProt O15648); assay: qHTS Assay to Find Inhibitors of T. brucei phosphofructokinase: hit validation (AID 492961);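 further: luminescence reports ADP formed as PFK phosphorylates fructose-6-phosphate with ATP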
Method in brief: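 Compounds titrated; %activity normalized to 0x and 1x enzyme controls, curve-fitted. Readout: ADP-Glo luminescence after 45 min room-temperature reaction of 1.25 nM PFK, 0.1 mM ATP, 0.5 mM F6P, pH 8.0.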

[2] = qHTS profiling for inhibitors of Plasmodium falciparum proliferation (AID 504749); further: potency means the concentration at half of the fitted maximal effect; on all read-outs here: nearly all actives have a fitted effect of over 60% in size; conditions: P. falciparum in erythrocytes, SYBR Green DNA, 72 h; for activity, negative = inhibition: at 28.7 µM (top of the series)
Method in brief: (§1)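 P. falciparum-infected erythrocytes (0.3% parasitemia, 2.5% hematocrit) incubated with compound 72 h at 37 C, 5% CO2. Parasite DNA detected by SYBR Green after lysis, overnight at room temperature; normalised to 0.29 uM artemisinin and DMSO.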

AA1029 = assay: as above; conditions: P. falciparum in erythrocytes, SYBR Green DNA, 72 h; series mostly up to 28.7 µM
Method in brief: as §1

AS120 = assay: as above; conditions: P. falciparum in erythrocytes, SYBR Green DNA, 72 h; series mostly up to 28.7 µM
Method in brief: as §1

ATS189 = assay: as above; conditions: P. falciparum in erythrocytes, SYBR Green DNA, 72 h; series mostly up to 28.7 µM
Method in brief: as §1

CP185 = assay: as above; conditions: P. falciparum in erythrocytes, SYBR Green DNA, 72 h; series mostly up to 28.7 µM
Method in brief: as §1

CP191 = assay: as above; conditions: P. falciparum in erythrocytes, SYBR Green DNA, 72 h; series mostly up to 28.7 µM
Method in brief: as §1

CP192 = assay: as above; conditions: P. falciparum in erythrocytes, SYBR Green DNA, 72 h; series mostly up to 28.7 µM
Method in brief: as §1

CP211 = assay: as above; conditions: P. falciparum in erythrocytes, SYBR Green DNA, 72 h; series mostly up to 28.7 µM
Method in brief: as §1

CP217 = assay: as above; conditions: P. falciparum in erythrocytes, SYBR Green DNA, 72 h; series mostly up to 28.7 µM
Method in brief: as §1

CP238 = assay: as above; conditions: P. falciparum in erythrocytes, SYBR Green DNA, 72 h; series mostly up to 28.7 µM
Method in brief: as §1

CP252 = assay: as above; conditions: P. falciparum in erythrocytes, SYBR Green DNA, 72 h; series mostly up to 28.7 µM
Method in brief: as §1

CP262 = assay: as above; conditions: P. falciparum in erythrocytes, SYBR Green DNA, 72 h; series mostly up to 28.7 µM
Method in brief: as §1

CP265 = assay: as above; conditions: P. falciparum in erythrocytes, SYBR Green DNA, 72 h; series mostly up to 28.7 µM
Method in brief: as §1

CP286 = assay: as above; conditions: P. falciparum in erythrocytes, SYBR Green DNA, 72 h; series mostly up to 28.7 µM
Method in brief: as §1

Dd2 = assay: as above; conditions: P. falciparum in erythrocytes, SYBR Green DNA, 72 h; series mostly up to 28.7 µM
Method in brief: as §1

ECU = assay: as above; conditions: P. falciparum in erythrocytes, SYBR Green DNA, 72 h; series mostly up to 28.7 µM
Method in brief: as §1

FAB9 = assay: as above; conditions: P. falciparum in erythrocytes, SYBR Green DNA, 72 h; series mostly up to 28.7 µM
Method in brief: as §1

HB3 = assay: as above; conditions: P. falciparum in erythrocytes, SYBR Green DNA, 72 h; series mostly up to 28.7 µM
Method in brief: as §1

N140 = assay: as above; conditions: P. falciparum in erythrocytes, SYBR Green DNA, 72 h; series mostly up to 28.7 µM
Method in brief: as §1

Sequence of ATP-dependent 6-phosphofructokinase (Trypanosoma brucei brucei) (O15648 whole entry, looked up): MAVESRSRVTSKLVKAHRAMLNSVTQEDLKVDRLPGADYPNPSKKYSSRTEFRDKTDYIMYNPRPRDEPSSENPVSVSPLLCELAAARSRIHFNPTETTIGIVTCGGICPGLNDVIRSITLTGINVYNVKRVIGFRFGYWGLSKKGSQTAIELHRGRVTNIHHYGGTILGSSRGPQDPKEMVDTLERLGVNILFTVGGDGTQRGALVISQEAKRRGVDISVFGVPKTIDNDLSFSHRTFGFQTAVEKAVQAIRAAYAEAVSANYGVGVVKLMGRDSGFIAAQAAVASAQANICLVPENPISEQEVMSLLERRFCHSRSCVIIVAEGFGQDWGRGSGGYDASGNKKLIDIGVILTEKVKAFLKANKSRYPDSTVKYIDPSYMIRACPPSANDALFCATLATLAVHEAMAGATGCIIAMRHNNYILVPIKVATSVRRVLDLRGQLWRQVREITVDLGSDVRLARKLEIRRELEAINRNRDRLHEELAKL

CC(CCC(=O)O)C1CCC2C3C(=O)C[C@@H]4CC(=O)CC[C@@]4(C)C3CC(=O)[C@]12C (some centres undefined)
Potency [1]: inactive
activity, negative = inhibition ([2]; parasite line A): -3.83%
activity, negative = inhibition ([2]; parasite line B): 1.51%
Potency (AA1029): inactive
Potency (AS120): inactive
Potency (ATS189): inactive
Potency (CP185): inactive
Potency (CP191): inactive
Potency (CP192): inactive
Potency (CP211): inactive
Potency (CP217): inactive
Potency (CP238): inactive
Potency (CP252): inactive
Potency (CP262): inactive
Potency (CP265): inactive
Potency (CP286): inactive
Potency (Dd2): inactive
Potency (ECU): inactive
Potency (FAB9): inactive
Potency (HB3): inactive
Potency (N140): inactive

C=C1NC(=O)c2cc(CN(C)c3ccc(C(=O)N[C@@H](CCC(=O)O)C(=O)O)s3)ccc2N1
Potency [1]: inactive
activity, negative = inhibition ([2]; parasite line A): 2.89%
activity, negative = inhibition ([2]; parasite line B): 4.82%
Potency (AA1029): inactive
Potency (AS120): inactive
Potency (ATS189): inactive
Potency (CP185): inactive
Potency (CP191): inactive
Potency (CP192): inactive
Potency (CP211): inactive
Potency (CP217): inactive
Potency (CP238): inactive
Potency (CP252): inactive
Potency (CP262): inactive
Potency (CP265): inactive
Potency (CP286): inactive
Potency (Dd2): inactive
Potency (ECU): inactive
Potency (FAB9): inactive
Potency (HB3): inactive
Potency (N140): inactive

C/C(=C(/CCO)SS/C(CCO)=C(\C)N(C=O)Cc1cnc(C)nc1N)N(C=O)Cc1cnc(C)nc1N
Potency [1]: inactive
activity, negative = inhibition ([2]; parasite line A): -6.53%
activity, negative = inhibition ([2]; parasite line B): -3.11%
Potency (AA1029): inactive
Potency (AS120): inactive
Potency (ATS189): inactive
Potency (CP185): inactive
Potency (CP191): inactive
Potency (CP192): inactive
Potency (CP211): inactive
Potency (CP217): inactive
Potency (CP238): inactive
Potency (CP252): inactive
Potency (CP262): inactive
Potency (CP265): inactive
Potency (CP286): inactive
Potency (Dd2): inactive
Potency (ECU): inactive
Potency (FAB9): inactive
Potency (HB3): inactive
Potency (N140): inactive

CCCCC(=O)O[C@]1(C(=O)CO)CCC2C3CCC4=CC(=O)CCC4(C)C3C(O)CC21C (some centres undefined)
Potency [1]: inactive
activity, negative = inhibition ([2]; parasite line A): -2.08%
activity, negative = inhibition ([2]; parasite line B): -4.71%
Potency (AA1029): inactive
Potency (AS120): inactive
Potency (ATS189): inactive
Potency (CP185): inactive
Potency (CP191): inactive
Potency (CP192): inactive
Potency (CP211): inactive
Potency (CP217): inactive
Potency (CP238): inactive
Potency (CP252): inactive
Potency (CP262): inactive
Potency (CP265): inactive
Potency (CP286): inactive
Potency (ECU): inactive
Potency (FAB9): inactive
Potency (HB3): inactive
Potency (N140): inactive

NC(=O)c1ncn(C2OC(CO)C(O)C2O)c1N (centres undefined)
Potency [1]: inactive
activity, negative = inhibition ([2]; parasite line A): 3.47%
activity, negative = inhibition ([2]; parasite line B): 6.51%
Potency (AA1029): inactive
Potency (AS120): inactive
Potency (ATS189): inactive
Potency (CP185): inactive
Potency (CP191): inactive
Potency (CP192): inactive
Potency (CP211): inactive
Potency (CP217): inactive
Potency (CP238): inactive
Potency (CP252): inactive
Potency (CP262): inactive
Potency (CP265): inactive
Potency (CP286): inactive
Potency (Dd2): inactive
Potency (ECU): inactive
Potency (FAB9): inactive
Potency (HB3): inactive
Potency (N140): inactive

O=C(O)C(O)c1ccccc1 (centres undefined)
Potency [1]: inactive
activity, negative = inhibition ([2]; parasite line A): 2.53%
activity, negative = inhibition ([2]; parasite line B): 10.7%
Potency (AA1029): inactive
Potency (AS120): inactive
Potency (ATS189): inactive
Potency (CP185): inactive
Potency (CP191): inactive
Potency (CP192): inactive
Potency (CP211): inactive
Potency (CP217): inactive
Potency (CP238): inactive
Potency (CP252): inactive
Potency (CP262): inactive
Potency (CP265): inactive
Potency (CP286): inactive
Potency (Dd2): inactive
Potency (ECU): inactive
Potency (FAB9): inactive
Potency (HB3): inactive
Potency (N140): inactive

CC1(C(=O)O)CCC2(C)CCC3(C)C(=CC(=O)C4C5(C)CCC(O)C(C)(C)C5CCC43C)C2C1 (centres undefined)
Potency [1]: inactive
activity, negative = inhibition ([2]; parasite line A): 8.05%
activity, negative = inhibition ([2]; parasite line B): 1.81%
Potency (AA1029): inactive
Potency (AS120): inactive
Potency (ATS189): inactive
Potency (CP185): inactive
Potency (CP191): inactive
Potency (CP192): inactive
Potency (CP211): inactive
Potency (CP217): inactive
Potency (CP238): inactive
Potency (CP252): inactive
Potency (CP262): inactive
Potency (CP265): inactive
Potency (CP286): inactive
Potency (Dd2): inactive
Potency (ECU): inactive
Potency (FAB9): inactive
Potency (HB3): inactive
Potency (N140): inactive

CCCCCOC(=O)Nc1nc(=O)n(C2O[C@H](C)[C@@H](O)[C@@H]2O)cc1F (some centres undefined)
Potency [1]: inactive
activity, negative = inhibition ([2]; parasite line A): -10.4%
activity, negative = inhibition ([2]; parasite line B): 12.5%
Potency (AA1029): inactive
Potency (AS120): inactive
Potency (ATS189): inactive
Potency (CP185): inactive
Potency (CP191): 8910 nM (active)
Potency (CP192): inactive
Potency (CP211): inactive
Potency (CP217): inactive
Potency (CP238): inactive
Potency (CP252): inactive
Potency (CP262): inactive
Potency (CP265): inactive
Potency (CP286): inactive
Potency (Dd2): inactive
Potency (ECU): inactive
Potency (FAB9): inactive
Potency (HB3): inactive
Potency (N140): inactive

CO/N=C(/C(=O)N[C@@H]1C(=O)N2C(C(=O)O)=C(CSc3nnnn3C)CS[C@H]12)c1csc(N)n1
Potency [1]: inactive
activity, negative = inhibition ([2]; parasite line A): 6.68%
activity, negative = inhibition ([2]; parasite line B): 0.88%
Potency (AA1029): inactive
Potency (AS120): inactive
Potency (ATS189): inactive
Potency (CP185): inactive
Potency (CP191): inactive
Potency (CP192): inactive
Potency (CP211): inactive
Potency (CP217): inactive
Potency (CP238): inactive
Potency (CP252): inactive
Potency (CP262): inactive
Potency (CP265): inactive
Potency (CP286): inactive
Potency (Dd2): inactive
Potency (ECU): inactive
Potency (FAB9): inactive
Potency (HB3): inactive
Potency (N140): inactive

CC[C@H](C)[C@H]1O[C@]2(CC[C@@H]1C)C[C@@H]1C[C@@H](C/C=C(\C)[C@H](O[C@@H]3C[C@H](OC)[C@H](O[C@@H]4C[C@H](OC)[C@@H](O)[C@H](C)O4)[C@H](C)O3)[C@@H](C)/C=C/C=C3\CO[C@@H]4[C@H](O)C(C)=C[C@@H](C(=O)O1)[C@]34O)O2
Potency [1]: inactive
Potency ([2]; parasite line A): 355 nM (active)
Potency ([2]; parasite line B): 794 nM (active)
Potency (AA1029): 1000 nM (active)
Potency (AS120): 1000 nM (active)
Potency (ATS189): 891 nM (active)
Potency (CP185): 1000 nM (active)
Potency (CP191): 794 nM (active)
Potency (CP192): 1690 nM (active)
Potency (CP211): 1350 nM (active)
Potency (CP217): 794 nM (active)
Potency (CP238): 1260 nM (active)
Potency (CP252): 794 nM (active)
Potency (CP262): 1200 nM (active)
Potency (CP265): 794 nM (active)
Potency (CP286): 1260 nM (active)
Potency (Dd2): 2240 nM (active)
Potency (ECU): 891 nM (active)
Potency (FAB9): 3160 nM (active)
Potency (HB3): 2000 nM (active)
Potency (N140): 1000 nM (active)
